Results: ChEMBL document CHEMBL3988442, “University of Dundee, Small-Polar-MMV Screening Library” (2021)
Screen size: about 85,000 compounds; about 440 (0.52%) showed an effect of 50% or more. The sample holds strong results, similar compounds and a random draw of the others, so the mix is not that of the screen.

Test: In vitro enzyme assay to detect hydrolysis of chlorophenol red-beta-D-[…] directly proportional to the number of Toxoplasma stably expressing beta-galactosidase
Type: functional, organism-based, Toxoplasma gondii
Set-up: scale not given: in the data most compounds retested in dose-response had high values

SMILES | Percent Effect (50 µM) | Percent Effect (10 µM)
CN1CCC(NC(=O)c2ccc3ncccc3c2)C1=O (stereo not given) | 1.515% | –
COCCNc1nnc(-c2ccccn2)s1 | – | 14.66%
CC(C)c1nc(CN2CCCC3(CCNC3)C2)co1 (stereo not given) | -11.26% | –
Cc1ccoc1C(=O)NC1CCN(Cc2cccc3ccccc23)CC1 | – | 53.31%
CCc1cccc(C)c1NC(=O)CN1CCNC(=O)C1 | -0.5853% | –
COCC(=O)NCc1nn(CCN2CCCC2)c(=O)c2ccccc12 | – | 94.96%
O=C(NCCNc1ncccn1)C1CC(=O)N(Cc2ccco2)C1 (stereo not given) | – | 18.03%
COc1c(CNC2(c3noc(C)n3)CCC2)c(C)nn1C.Cl | – | 55.08%
COCC(=O)N[C@H]1CN(CCS(C)(=O)=O)C[C@@H]1C(C)C | -7.194% | –
CC(=O)c1c(C)nn(CC(=O)Nc2ccc(Br)cc2)c1C | – | 96.91%
Cc1cccc(OCCN2CCN(Cc3noc(C)n3)CC2)c1 | – | -13.55%
CCNC(=O)C1CCN(C(=O)Cc2cccc(O)c2)C1 (stereo not given) | -5.389% | –
NC(=O)CN1CCn2cccc2C1c1ccccc1 (stereo not given) | -16.03% | –
Cc1c(C(=O)N2CCCN(S(C)(=O)=O)CC2)cnn1C | – | -3.056%
O=C(COc1ccc2c(c1)OCO2)NCc1ccco1 | – | -39.93%
CC(=O)Nc1ncc(Br)s1 | 8.521% | –
CNC(=O)CN(C)C(=O)Cc1c[nH]c2ccccc12 | 2.87% | –
CCOc1ncccc1C(=O)NCC(C)N1CCCC1 (stereo not given) | 52.4% | –
Cc1ncc(CNCC(C)O)c2cc(C(=O)c3ccc(Br)cc3)oc12.Cl (stereo not given) | – | 12.01%
CCN1C[C@H](NC(=O)c2snnc2C(C)C)[C@@H](OC)C1 | 82.91% | –
CNc1cc(-c2cccc(OC)c2)[nH]n1 | 98.42% | –
O=C(NCc1ccc2c(c1)OCO2)N1CCCCC1 | -4.35% | –
O=C(OCC(F)(F)F)c1cccnc1 | -11.21% | –
COc1ccc(CC(=O)NCC2CCCNC2)cc1F (stereo not given) | 55.41% | –
Cc1ccc([C@]2(O)CC[C@H]3CN(Cc4cccc(Cl)c4Cl)C[C@H]32)nc1.O=C(O)CC(O)(CC(=O)O)C(=O)O | – | 51.44%

SMILES | Percent Effect (50 µM) | Percent Effect (10 µM)
CC(C)[C@H](N)C(=O)N1CCC(C2CCOCC2)CC1 | 8.319% | –
CCS(=O)(=O)Nc1ccc(C(=O)NC2CC2)cc1 | -14.67% | –
CCn1c(SCC(=O)O)nnc1C(C)NC(=O)c1ccc(Cl)cc1 (stereo not given) | – | 60.13%
CSCc1ccc(C(=O)N(C)Cc2cnccn2)o1 | 98.35% | –
CN(C)CC(C)(C)CN1CCC(c2ccnc(-c3cccc(O)c3)c2)C1 (stereo not given) | – | 7.739%
CC(N)c1nnc2ccccn12 (stereo not given) | 17.22% | –
CC(Nc1cccc2c1OCCO2)C(=O)Nc1ccc(Cl)cc1 (stereo not given) | – | 6.519%
OCCNc1nccc(-c2c[nH]nc2-c2ccco2)n1 | – | 54.25%
CCc1nc(NCCCn2cccn2)c2c(n1)c(C)nn2C | – | 7.651%
COCCCC1CCNCC1 | 4.614% | –
Cc1ccc(CN(C)C(=O)CSc2nncn2C)o1 | 6.979% | –
CC(CO)CNC(=O)c1cnc(OC(C)C)c(Cl)c1 (stereo not given) | 9.037% | –
CC(=O)NCc1ccc(C(C)=O)s1 | 3.848% | –
O=C(Nc1nncs1)c1cccc(O)c1 | -14.91% | –
CC1CCCN(C(=O)c2cc(O)nc3ccccc23)C1 (stereo not given) | 6.15% | –
Cc1nccn1CCNc1cc(C2CC(O)C2)ncn1 (stereo not given) | 47.03% | –
O=C(NCCc1nnc[nH]1)C1SCCc2ccccc21 (stereo not given) | -20.61% | –
COc1csc(-c2cc(N)[nH]n2)c1 | 7.911% | –
CCC(C)NCCOC (stereo not given) | -11.32% | –
c1ccc(Nc2nccs2)nc1 | -28.74% | –
CNc1nc(C(=O)N[C@@H]2CC[C@@H](N)C2)cs1 | 18.65% | –
CN1C(=O)c2ccc(C(=O)N(Cc3cnn(C)c3)C3CC3)cc2C1=O | – | -5.009%
Cc1cccc(NC(=O)C2CCCNC2)n1 (stereo not given) | -13.07% | –
O=C(c1cnc(-c2cccnc2)nc1)N1CCSCC1 | – | 1.887%
CCS(=O)(=O)Nc1ccccc1F | 6.561% | –

SMILES | Percent Effect (50 µM) | Percent Effect (10 µM)
COCCCNc1ccc(Br)cn1 | 6.813% | –
Cc1ccc(C(=O)NCC(C)(C)N(C)C)cn1 | -0.683% | –
CN(C)S(=O)(=O)NC(c1ccccc1)c1ccccc1 | 10.19% | –
O=C(Nc1ccc(-n2nccn2)cc1)N1CCC(O)C1 (stereo not given) | -2.451% | –
COC(=O)c1ccc2c(-c3ccnc(NCCO)n3)c[nH]c2c1 | – | 29.45%
CC(C)OCCN1CCC(O)CC1 | 2.889% | –
CCCNC(=O)N1CCN(CCC)CC1 | -47.68% | –
CN(C)S(=O)(=O)c1ccc(-c2nc(C#N)c(NC3CC3)o2)o1 | – | -1.829%
Cc1ccc(CN(CCCn2ccnc2)Cc2c[nH]nc2C(C)(C)C)s1.O=C(O)CC(O)(CC(=O)O)C(=O)O | – | -5.969%
O=C(CN1CCNCC1)NCCSc1ccc(Cl)cc1 | 4.461% | –
O=C(NC1CCc2ccc(F)cc21)c1c[nH]nn1 (stereo not given) | 10.36% | –
Cc1cc(F)ccc1S(=O)(=O)N1C[C@H](C2CC2)[C@@H](N)C1 | 8.476% | –
CC(C)Cn1cc(NC(=O)N2CCC(O)C2)cn1 (stereo not given) | 99.23% | –
COc1ccccc1Nc1nc2c(C)nn(C)c2c(=O)n1C | – | 9.981%
Clc1ccccc1C1(c2ccnc(-c3ccncc3)n2)CCNCC1 | – | 16.95%
CCc1cc(N[C@@H]2C[C@H]3CC[C@@H]2C3)n2nccc2n1 | – | 9.168%
Cc1cc(F)ccc1NC(=O)NCC1(O)CCNC1 (stereo not given) | -14.34% | –
Cc1nc(C)c(C(=O)N2CCCC3(CCOC3)C2)s1 (stereo not given) | -1.962% | –
CSc1ccccc1C(=O)NCCSc1nnnn1C | -10.69% | –
CC(NC(=O)c1ccc(Cl)cc1)c1nnc(SCC(N)=O)n1C (stereo not given) | – | 10.17%
CC(C)(C)OC(=O)N1CCC(n2cc(N)cn2)CC1 | -15.49% | –
OC1(c2ccccc2Cl)CCNCC1 | 6.16% | –
CC(CNC(=O)c1cncc(Br)c1)N1CCCC1 (stereo not given) | 12.86% | –
CNc1ncc2c(n1)CN(C1CC(C)(C)NC(C)(C)C1)C2=O | – | -1.01%
CCOC(=O)NCc1nn(CCN2CCCC2)c(=O)c2ccccc12 | – | 7.365%
